Common to all, as to test: NCI-60 one-dose screen, 48 h (100 = growth as untreated, 0 = no growth, -100 = all killed)
The subject of one experiment is HCT-15 colon. The settings on record: 10 µM.
Another experiment concerns HT29 colon. The settings on record: 10 µM.
For a further experiment, the system named is SNB-75 CNS. The settings on record: 10 µM.
For a further experiment, the system named is SNB-19 CNS. The note with it: 10 µM.
A further experiment deals with U251 CNS. The settings on record: 10 µM.
Another experiment deals with PC-3 prostate. The note with it: 10 µM.
Another experiment has as its system SK-MEL-5 melanoma. The settings on record: 10 µM.
In the next experiment the test system is UACC-62 melanoma.
The subject of another experiment is LOX IMVI melanoma. The note with it: 10 µM.
The next experiment concerns SK-MEL-2 melanoma. The note with it: 10 µM.
In another experiment the test system is EKVX NSCLC. The note with it: 10 µM.
For another experiment, the system named is UO-31 renal. The note with it: 10 µM.
The next experiment has as its system TK-10 renal.
The subject of a further experiment is ACHN renal. The note with it: 10 µM.
A further experiment has as its system HL-60(TB) leukemia. The note with it: 10 µM.
The test system of a further experiment is CCRF-CEM leukemia. The settings on record: 10 µM.
The test system of the next experiment is SK-MEL-28 melanoma. The note with it: 10 µM.
The test system of a further experiment is CAKI-1 renal. The note with it: 10 µM.
The subject of the next experiment is SN12C renal. The settings on record: 10 µM.
The test system of a further experiment is A498 renal. The note with it: 10 µM.

“And” between values parts separate entries of the source, which are not always exact repeats. Equal values may be shown once. Compounds without any hit were thinned out: in the full panel of roughly 83,000, 20% have a hit.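 Treatment: one concentration, 48 hours, 96-well format. Scoring: percent growth, with anything below 10 considered active.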 A number with no mark means an inactive call. The source made the active and inactive calls.

With `CC1CCC2(OC1)OC1C(O)C3C4CCC5CC(OC6OC(CO)C(OC7OC(CO)C(O)C(OC8OCC(O)C(O)C8O)C7OC7OC(CO)C(O)C(OC8OC(CO)C(O)C(O)C8O)C7O)C(O)C6O)C(O)CC5(C)C4CCC3(C)C1C2C` (configuration not stated), the growth with HCT-15 colon is 37.3%; in the experiment with HT29 colon it was -40.5% (active); in the experiment with SNB-75 CNS it was -32% (active); with SNB-19 CNS, -71.7% (active); in the experiment on U251 CNS, -51.1% (active); in the experiment with PC-3 prostate it was -93.4% (active). Moreover, the growth in the experiment on SK-MEL-5 melanoma is -62.2% (active); in the experiment with UACC-62 melanoma (10 µM), 22.5%; in the experiment on UACC-62 melanoma (100 µM), -89.7% (active) and -92% (active); in the experiment on LOX IMVI melanoma, -69.8% (active); in the experiment on SK-MEL-2 melanoma, 8.3% (active); in the experiment with EKVX NSCLC, -17.2% (active). In addition, the growth in the experiment with UO-31 renal was -96.8% (active); in the experiment on TK-10 renal (10 µM) it was -27.4% (active); with TK-10 renal (100 µM) it was -99% (active) and -94% (active); in the experiment on ACHN renal, 1.57% (active); in the experiment with HL-60(TB) leukemia, -17.1% (active); in the experiment with CCRF-CEM leukemia, -15.7% (active).
Take `C[C@]12CC[C@H]3[C@@H](CCC4=CC(=O)CC[C@@H]43)[C@@H]1CC[C@@H]2OC(=O)N(CCCl)N=O`: the growth in the experiment with HCT-15 colon is 66.8%; in the experiment on HT29 colon it was 59%; in the experiment on SNB-75 CNS, 50.1%; in the experiment on SNB-19 CNS it was 34.5%; with U251 CNS, 30.6%; in the experiment with PC-3 prostate it was 43.1%. Moreover, the growth in the experiment on SK-MEL-5 melanoma is 51.3%; in the experiment on UACC-62 melanoma (10 µM unless noted) it was 20.6%; with LOX IMVI melanoma, 39.3%; in the experiment on SK-MEL-28 melanoma, 90.2%; in the experiment on SK-MEL-2 melanoma, 27.4%; with EKVX NSCLC, 119%. In addition, the growth in the experiment on UO-31 renal was 40.8%; in the experiment with TK-10 renal (10 µM unless noted), 87.6%; in the experiment with ACHN renal it was 13%; with CAKI-1 renal it was 27.4%; in the experiment with HL-60(TB) leukemia, -22.6% (active); in the experiment on CCRF-CEM leukemia it was 11%.
For `O=C1CCC(=O)N1SC(Cl)(Cl)Cl`, the growth in the experiment with HCT-15 colon is 107%; in the experiment with HT29 colon, 102%; in the experiment on SNB-75 CNS, 92.1%; in the experiment on SNB-19 CNS it was 103%; with U251 CNS, 118%; with PC-3 prostate, 91.2%. For the same compound, the growth in the experiment with SK-MEL-5 melanoma is 99.5%; in the experiment with UACC-62 melanoma (10 µM unless noted), 106%; in the experiment on LOX IMVI melanoma it was 108%; with SK-MEL-28 melanoma, 107%; in the experiment with SK-MEL-2 melanoma it was 97%; in the experiment with EKVX NSCLC it was 117%. Moreover, the growth with UO-31 renal was 99.1%; in the experiment with TK-10 renal (10 µM unless noted), 99.2%; with ACHN renal, 110%; in the experiment with HL-60(TB) leukemia, 100%; with CCRF-CEM leukemia, 94.5%.
Turning to `[Cl][Hg][c]1ccc(Cl)s1`, the growth in the experiment on HCT-15 colon was -59.5% (active); with HT29 colon it was 25.2%; in the experiment on SNB-75 CNS, 58.1%; with SNB-19 CNS it was 75.5%; in the experiment with U251 CNS, 14.9%; with PC-3 prostate it was 64.1%. The growth was 46% in the experiment on SK-MEL-5 melanoma; 51.3% with UACC-62 melanoma (10 µM unless noted); -70.9% (active) with LOX IMVI melanoma; -85.4% (active) with SK-MEL-28 melanoma; 64.3% with SK-MEL-2 melanoma; -18.7% (active) in the experiment on EKVX NSCLC. Besides, the growth in the experiment with UO-31 renal was -64.3% (active); in the experiment with TK-10 renal (10 µM unless noted), 30.9%; with ACHN renal, -80.9% (active); in the experiment on HL-60(TB) leukemia, -17.2% (active); with CCRF-CEM leukemia it was -11% (active).
On to `COc1cc([C@@H]2c3cc4c(c(O)c3C[C@H]3COC(=O)[C@@H]32)OCO4)cc(OC)c1OC`, for which the growth with HCT-15 colon is 10.2%; with HT29 colon, 12.9%; in the experiment on SNB-75 CNS, 24%; in the experiment on SNB-19 CNS, 7.28% (active); in the experiment with U251 CNS it was 23.8%; in the experiment on PC-3 prostate, -0.628% (active). Further, the growth with SK-MEL-5 melanoma was -42.8% (active); in the experiment on UACC-62 melanoma (10 µM unless noted) it was 64.3%; in the experiment with LOX IMVI melanoma, 19.9%; in the experiment on SK-MEL-28 melanoma, 54.3%; with SK-MEL-2 melanoma, -25.1% (active); in the experiment on EKVX NSCLC, 44.2%. The growth was 31.8% with SN12C renal; 32.7% with UO-31 renal; 38.8% with TK-10 renal (10 µM unless noted); 33.8% with ACHN renal; 20.3% with CAKI-1 renal; -29.1% (active) in the experiment on A498 renal. For the same compound, the growth with HL-60(TB) leukemia is -33.5% (active); in the experiment on CCRF-CEM leukemia, -5.4% (active).
In the case of `CC/C(=C/c1ccc(OC)cc1)[N+](=O)[O-]`, the growth was -35.4% (active) in the experiment on HCT-15 colon; 3.04% (active) with HT29 colon; 53.9% in the experiment on SNB-75 CNS; 30.1% in the experiment with SNB-19 CNS; 22.5% in the experiment with U251 CNS; 59.2% in the experiment on PC-3 prostate. Moreover, the growth in the experiment with SK-MEL-5 melanoma was 36.2%; in the experiment on UACC-62 melanoma (10 µM unless noted), -60.8% (active); in the experiment on LOX IMVI melanoma, -92.5% (active); with SK-MEL-28 melanoma, -52.4% (active); in the experiment with SK-MEL-2 melanoma, 27%; in the experiment on EKVX NSCLC, 78%. Besides, the growth in the experiment with SN12C renal was -43.7% (active); in the experiment with UO-31 renal, -61.6% (active); with TK-10 renal (10 µM unless noted), -9.47% (active); in the experiment on ACHN renal, -43% (active); with HL-60(TB) leukemia, -1.61% (active); with CCRF-CEM leukemia, -9.4% (active).
Turning to `O=S(=O)(F)c1ccc(Cl)cc1`, the growth in the experiment on HCT-15 colon was 98%; with HT29 colon, 106%; with SNB-75 CNS it was 92.9%; in the experiment with SNB-19 CNS, 101%; in the experiment with U251 CNS, 109%; in the experiment with PC-3 prostate it was 91.4%. The growth was 108% in the experiment with SK-MEL-5 melanoma; 103% with UACC-62 melanoma (10 µM unless noted); 96.7% in the experiment with LOX IMVI melanoma; 119% with SK-MEL-28 melanoma; 124% in the experiment on SK-MEL-2 melanoma; 110% with EKVX NSCLC. Moreover, the growth with SN12C renal is 105%; in the experiment with UO-31 renal, 91.5%; in the experiment on TK-10 renal (10 µM unless noted), 107%; in the experiment on ACHN renal, 111%; in the experiment with CAKI-1 renal, 105%; in the experiment on HL-60(TB) leukemia, 123%. Further, in the experiment with CCRF-CEM leukemia, the growth is 92.7%.

These data come from PubChem BioAssay (NCI).
